# Measured values taken from PubChem BioAssay (NCI).
# Compounds without any hit were thinned out: in the full panel of roughly 79,000, 15% have a hit. Values without a mark were called inactive. Calls of active or inactive are those of the source. No stated cut-off is given here; in the data, active means growth inhibition above about 70%; inactive means the rest.
# Columns and labels:
# [1] = NCI Yeast Anticancer Drug Screen. Data for the rad50 strain (AID 155);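 further: 0% = growth of vehicle-only cultures of the same strain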; settings: S. cerevisiae rad50 strain growth inhibition, hits give high values
# Procedure, shortened: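 Yeast carrying a defined DNA repair defect were exposed to test compounds, and growth was compared with vehicle-treated controls to give percent inhibition.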
# [2] = NCI Yeast Anticancer Drug Screen. Data for the mec2-1 strain (AID 157); settings: S. cerevisiae mec2-1 strain, hits give high values
# Procedure, shortened: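 Vehicle-treated cultures served as reference for growth inhibition of compound-exposed mec2-1 yeast.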
# [3] = NCI Yeast Anticancer Drug Screen. Data for the sgs1 mgt1 strain (AID 161);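 further: 0% = growth of cultures given vehicle only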; settings: S. cerevisiae sgs1 mgt1 strain, hits give high values
# Procedure, shortened: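 Genetically altered yeast, compound exposure, growth inhibition relative to vehicle.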
# [4] = NCI Yeast Anticancer Drug Screen. Data for the cln2 rad14 strain (AID 165);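 further: 0% = growth equal to vehicle treated cultures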; settings: S. cerevisiae cln2 rad14 strain, hits give high values
# Procedure, shortened: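 Each compound was tested on cln2 rad14 yeast. Inhibition of growth was calculated against vehicle-exposed controls.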
# [5] = NCI Yeast Anticancer Drug Screen. Data for the bub3 strain (AID 167); settings: S. cerevisiae bub3 mutant strain, hits give high values
# Procedure, shortened: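 Compounds were applied to a genetically altered yeast strain carrying a cell-cycle control defect. Growth inhibition was scored against vehicle-treated controls.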
# [6] = NCI Yeast Anticancer Drug Screen. Data for the mlh1 rad18 strain (AID 175); settings: S. cerevisiae mlh1 rad18 strain growth inhibition, hits give high values
# Procedure, shortened: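 Vehicle-treated cultures served as the reference for growth inhibition in a yeast strain carrying DNA damage repair alterations exposed to each compound.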
# [7] = at 5.0 µM (retest, dose inferred, filed as 0.5)
# [8] = at 50.0 µM (retest, dose inferred, filed as 5.0)
Compound,"growth inhibition [1, 7] [%]","growth inhibition [1, 8]",growth inhibition ([1]; at 50.0 µM),"growth inhibition [2, 7] [%]","growth inhibition [2, 8]",growth inhibition ([2]; at 50.0 µM),"growth inhibition [3, 7] [%]","growth inhibition [3, 8]",growth inhibition ([3]; at 50.0 µM),"growth inhibition [4, 7] [%]","growth inhibition [4, 8]",growth inhibition ([4]; at 50.0 µM),"growth inhibition [5, 7] [%]","growth inhibition [5, 8]",growth inhibition ([5]; at 50.0 µM),"growth inhibition [6, 7] [%]","growth inhibition [6, 8]",growth inhibition ([6]; at 50.0 µM)
CC1=NC(C)C(C)S1 (stereo not given),-1,3%,9.45%,0,0%,5.5%,-1,1%,-2.5%,4,0%,16.1%,3,3%,55.9%,2,4%,12.7%
COc1ccc2c(c1OC)C1=C(C2=O)c2cc3c(cc2CCN1)OCO3,-4,76% (active),23.1%,0,86% (active),45.7%,9,92% (active),61.5%,2,95% (active),40.9%,-15,51%,68.4%,8,93% (active),53.1%
CCCCC1C(=S)N(c2ccccc2)N(c2ccccc2)C1=S,0,-2%,24.1%,2,-13%,40.9%,5,-14%,82.8% (active),0,-10%,8.6%,3,-6%,37%,-7,3%,60.4%
CCCCNc1ccc(-c2c(N)nc(N)nc2CC)cc1[N+](=O)[O-],-7,0%,62.4%,-16,2%,17.6%,-9,15%,57%,-34,8%,27.1%,-4,-1%,-0.35%,-9,-16%,62.8%
CC(=O)OCc1c2ccccc2c(C)c2c1cc(F)c1ccccc12,35,87% (active),98.2% (active),25,89% (active),98.8% (active),52,90% (active),98.1% (active),14,85% (active),98.2% (active),15,86% (active),98.5% (active),40,88% (active),98.2% (active)
O=C1c2ccccc2-c2cc([N+](=O)[O-])c([N+](=O)[O-])cc21,16,99% (active),93.2% (active),19,45%,98.6% (active),21,99% (active),96% (active),-15,90% (active),90% (active),7,99% (active),98.7% (active),5,98% (active),98.3% (active)
COc1ccc(/C=C/c2ccnc3ccccc23)cc1,24,98% (active),90.3% (active),20,99% (active),92.2% (active),22,99% (active),89.7% (active),25,96% (active),89% (active),48,99% (active),86.5% (active),29,98% (active),86% (active)
COC(=O)C1=Cc2cc3c(cc2[C@H](c2ccc4c(c2)OCO4)C1C(=O)OC)OCO3 (stereo not given in full),2,26%,48.6%,-5,20%,33.9%,3,40%,47.5%,0,40%,37%,26,70% (active),71.4% (active),2,23%,56.8%
COC(=O)c1c(/C(=N/Nc2ccc([N+](=O)[O-])cc2)[N+](=O)[O-])ssc1=N,14,37%,21.1%,0,44%,24.9%,13,60%,27.6%,6,23%,27.9%,6,40%,24.9%,15,54%,70.9% (active)
CSC1NNC2(C(=O)N1)c1ccccc1-c1ccccc12 (stereo not given),-2,96% (active),87.3% (active),-15,98% (active),87.9% (active),2,96% (active),90.7% (active),9,96% (active),88.5% (active),13,97% (active),91.7% (active),-1,96% (active),88.8% (active)
